Screening results deposited in PubChem BioAssay by National Center for Advancing Translational Sciences (NCATS).
Mito fusion act – blocks mitochondrial division or promotes mitochondrial fusion; hit rate 0.23% among 320,000; S. cerevisiae fusion-defective mutant growth rescue, CellTiterGlo 48 h; AID 485298; Potency, µM (doses to about 46.1 µM), for inactives: at the top dose growth rescue (activation), hits mostly activators; note: potency is the fitted concentration of half-maximal effect; % of control where 0% means no effect; nearly all actives have a fitted effect of over 45% in size
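Read-out: ATP-based luminescence (CellTiterGlo, 10 min ambient) reporting growth of fusion-defective ts yeast after 48 hours at 37C on glycerol/ethanol YPEG medium in the presence of compound.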
GRP78 ERSR act – induces the endoplasmic reticulum stress response in human glioma cells | U87-MG GRP78 promoter luciferase reporter, 16 h | Potency, µM, for inactives: at the highest dose activation, usual class: activators | hit rate 0.02% among 420,000 | AID 602332; note: potency is the fitted concentration of half-maximal effect; series mostly up to about 76 µM; % of control where 0% means no effect; nearly all actives have a fitted effect of over 35% in size
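ERSR induction read as luciferase luminescence (Bright-Glo, 10 min at room temperature) in stably transfected human U87-MG glioma cells exposed to compounds for 16 h, using GRP78 as sensor.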
MBNL1 CUG block – MBNL1-poly(CUG) RNA binding inhibition. Q9NR56. TR-FRET MBNL1-His/biotin-(CUG)12 binding, 665/545 ratio. Potency, µM (top dose mostly 57.5 µM), for inactives: at the top dose activity change, negative = inhibition, actives largely listed as inhibitors. hit rate 0.036% among 280,000. AID 2675; active = well fitted inhibition curve with a large enough effect in the signal ratio, with a control signal flat, not every such curve was filed as active; inconclusive = small, poorly fitted or top-dose-only effect, or effect the other way, or a change in a side signal; inactive = no such curve, though single readings can be large or run the other way; the % refers to the signal ratio; note: potency is the fitted concentration of half-maximal effect; % is set by controls: 0 for no effect and ±100 for the full control effect
Target sequence (Q9NR56 whole entry, looked up): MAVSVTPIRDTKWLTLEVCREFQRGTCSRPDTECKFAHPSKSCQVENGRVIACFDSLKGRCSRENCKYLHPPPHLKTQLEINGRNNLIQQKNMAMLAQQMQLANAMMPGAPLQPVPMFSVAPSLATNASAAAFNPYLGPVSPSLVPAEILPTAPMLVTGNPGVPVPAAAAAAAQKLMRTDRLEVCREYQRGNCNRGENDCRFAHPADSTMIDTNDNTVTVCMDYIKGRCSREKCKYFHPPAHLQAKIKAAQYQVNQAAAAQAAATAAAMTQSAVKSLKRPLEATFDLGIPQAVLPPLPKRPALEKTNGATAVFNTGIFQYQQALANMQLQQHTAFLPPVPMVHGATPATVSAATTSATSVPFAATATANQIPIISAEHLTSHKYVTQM
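TR-FRET readout: Ex 340 nm, 665/545 nm emission ratio, normalized to buffer-only (basal) and MBNL1-(CUG)12 controls. Complex of MBNL1-His with Biotin-(CUG)12, compounds 92 nM–58 uM, incubated 60 min at room temperature.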
A-T KAP1 phos – potential ataxia-telangiectasia treatment | F2112 A-T fibroblasts, KAP-1 phosphorylation AlphaLISA; neocarzinostatin DNA damage 30 min before lysis | Potency, µM (highest dose often 57.5 µM), for inactives: at the top dose activation, most hits filed as activators | hit rate 0.19% among 320,000; note: potency is the fitted concentration of half-maximal effect; % of control where 0% means no effect; nearly all actives have a fitted effect of over 45% in size
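hTERT-immortalized A-T patient fibroblasts (F2112), 500 cells/well in OPTI-MEM, 1% FBS, got compounds for 60 min, then NCS for 30 min at 37C. Lysates were then assayed for phospho-KAP-1 by AlphaLISA (anti-pKAP1 donor, anti-KAP1 acceptor beads), 6 hr at 25C.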
ClpP mod – qHTS Assay for Activators of ClpP | ATP-dependent Clp protease proteolytic subunit (Bacillus subtilis (strain 168)), P80244 | purified B. subtilis ClpP, FRET peptide cleavage, 20 min | Potency, µM (doses to about 57.5 µM), without a hit: top-dose activity change, negative = active | hit rate 1.9% among 340,000 | AID 651965, 2013; active = well fitted falling curve with a large enough effect; inconclusive = small, poorly fitted or top-dose-only effect; inactive = no such curve, though single readings can be large or run the other way; note: potency is the fitted concentration of half-maximal effect; the source files actives as falling curves though it sought activators and does not explain the sign; nearly all actives have a fitted effect of over 65% in size
Target sequence (P80244 whole entry, looked up): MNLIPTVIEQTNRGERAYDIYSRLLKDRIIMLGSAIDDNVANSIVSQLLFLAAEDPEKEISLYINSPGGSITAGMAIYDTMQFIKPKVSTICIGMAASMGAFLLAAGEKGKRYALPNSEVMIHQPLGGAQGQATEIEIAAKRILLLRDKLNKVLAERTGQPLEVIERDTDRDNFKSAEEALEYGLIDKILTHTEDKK
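Purified B. subtilis ClpP, 10 microg/mL final in Tris/HCl pH8 with KCl, BSA, glycerol and Tween-20, cleaved an Abz/nitrotyrosine-quenched decapeptide. Fluorescence (ex 320, em 430) was read at 0 and 20 min at room temperature. Delta was normalized to 5.8 microM ADEP and DMSO/no-enzyme controls.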
TCR act – activates T cell receptor signaling; 330,000 tested, under 10 active; Potency, µM (top dose mostly 9.22 µM), without a hit: top-dose activation of IL-2 secretion, actives largely listed as activators; AID 504894; primary human leukocytes, anti-CD3, IL-2 HTRF, 48 h; note: % of control where 0% means no effect
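Activity was scored as IL-2 release from primary human leukocytes given only a TCR signal (a-CD3 beads) plus compound for 48 hr. Detection used a two-antibody HTRF format read at 665nm.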
Numbers without * were called inactive; u = inconclusive; x = no result shown; ! = not confirmed by another sample; [ ] = another dose, or the depositor's remark. Shown are actives, neighbours in structure and some others; about 1.8% of the full set was active somewhere. Unless noted, calls come from the whole dose curve; as a rule, active = well fitted curve in the direction sought with a large enough effect; inconclusive = small, poorly fitted or top-dose-only effect, or another doubt; inactive = no such curve, though single readings can be large; an effect the other way counts as inactive or inconclusive.

SMILES | Mito fusion act | GRP78 ERSR act | MBNL1 CUG block | A-T KAP1 phos | ClpP mod | TCR act
Cc1cc(C(=O)N/N=C/C=C/c2ccccc2)n[nH]1 | -2% | -7% | u | -17% | x | 0%
Cc1ccc2c(=O)cc(C(=O)NCc3ccccc3)oc2c1C | 13µM* | 1% | -11% | 13% | -6% | 1%
COc1cc(=O)n2c(c1C(=O)NC(C)c1ccco1)CCN(C(=O)c1ccc(F)cc1Cl)CC2 (stereo unspecified) | x | -1% | x | x | x | x
CCN1CCN(C(=O)c2cn(CCOC)c(=O)c3c2c2ccccc2n3C)CC1 | 3% | -5% | 5% | -6% | u | 6%
O=C(Nc1nccs1)c1cccnc1Cl | -3% | 0% | -10% | -9% | -2% | -2%
CN(C)c1ccc(-c2ccc3ncnc(NC4CC4)c3c2)cc1 | x | -3% | x | x | x | x
COCc1c(C(=O)N2CCN(c3ccccc3)CC2)cnn1-c1nccc(-c2ccco2)n1 | x | -1% | x | x | x | x
COc1ccc2cc3cc(C(=O)NCC4COc5ccccc5O4)oc3nc2c1 (stereo unspecified) | -1% | -4% | u | 1% | 35µM* | 1%
COc1ccc2[nH]c(=O)c(CN(CC3CCCO3)C(=O)Nc3ccc(F)cc3)cc2c1 (stereo unspecified) | 5% | -1% | -3% | 13% | 16µM* | -8%
C[C@H]1O[C@@H](n2cc(F)c(=O)[nH]c2=O)[C@H](O)[C@H]1O | 1% | -4% | x | x | x | x
COCCn1nnnc1CN(Cc1ccco1)Cc1cc2cc3c(cc2[nH]c1=O)OCO3 | -4% | 0% | 2% | 2% | 28µM* | 13%
COc1cc2c(cc1OC)CN(C(=O)CSc1nc(C)cc(C)c1C#N)CC2 | -3% | -2% | -11% | 3% | -3% | -8%[46.1 µM]
CC(=O)Nc1ccc2[nH]c(C)c(CC=C(Cl)Cl)c(=O)c2c1 | -14% | -3% | 2% | -4% | 32µM* | 5%
CCn1cc(C(=O)Nc2ccc(C(=O)N3CCCC3)cc2)c(=O)c2ccc(C)nc21 | 0% | x | -6% | 6% | x | x
CCOc1ccc(S(=O)(=O)N2CC(=O)Nc3ccccc32)cc1C#N | 1% | 0% | -3% | -7% | x | -10%
CCOC(=O)c1c(-c2ccccc2)nc2c(C)cccn12 | -13% | 0% | -5% | 11% | -6% | -2%
CC(=O)N1CCN(/[N+]([O-])=N/Oc2ccc([N+](=O)[O-])cc2[N+](=O)[O-])CC1 | x | -12% | x | x | x | x
COc1ccccc1C(=O)Nc1nc(-c2ccc3c(c2)OCCO3)cs1 | 9% | -2% | 41% | 3% | 25µM* | 0%
CN(N=O)c1ccc(/C=C/c2ccnc3ccccc23)cc1 | x | -1% | x | x | 1% | x
Cc1csc(NC(=O)c2ccccc2O)n1 | 0% | 2% | -10% | -5% | 28µM* | -2%
Nc1c(C(=O)NC2CCCCC2)nsc1C(=O)OCC(=O)NC1CCCCC1 | 1% | -4% | u | 8% | 25µM* | x
COc1ccc2[nH]c(=O)c(CN(C(=O)C3CCCO3)c3ccc(C)cc3)cc2c1 (stereo unspecified) | 5% | 19% | -1% | 3% | 28µM* | -3%
Cc1sc(N)nc1-c1cccc([N+](=O)[O-])c1 | x | 2% | x | x | -4% | x
O=C(/C=C/c1ccc(O)cc1)c1ccc(O)cc1O | 16µM*! | u | 3% | -19% | 1% | 1%
COc1cccc(C=Nc2ccccc2C(=O)Nc2nccs2)c1OC | 1% | 6% | -7% | -14% | 32µM* | 1%
SMILES | Mito fusion act | GRP78 ERSR act | MBNL1 CUG block | A-T KAP1 phos | ClpP mod | TCR act
COc1ccc(CNC(=O)c2cc3cccc4c3n2CC(C)S4)c(OC)c1 (stereo unspecified) | x | -6% | x | x | 14µM* | x
N[C@@H](Cc1cc(-c2ccc(Cl)cc2Cl)cc(CP(=O)(O)O)c1O)C(=O)O | x | -3% | x | x | x | x
CN(C)CC(C)(C)CNC(=O)c1cnn(-c2ncc3c(n2)-c2ccccc2CC3)c1-c1ccco1 | x | 6% | x | x | x | x
Cc1ccc(C2C(C#N)=C(N)Oc3n[nH]c(-c4cccs4)c32)cc1 (stereo unspecified) | 3% | -1% | -13% | 4% | -1% | -2%[46.1 µM]
CC(C)c1ccc(NC(=O)c2cc3c([nH]c2=O)CC(C)(C)CC3=O)cc1 | x | -5% | x | x | 0% | x
C/C(CCN1CCCc2nc(C)c(C)cc21)=N\O[C@@H](C)c1cn([C@H](CO)Cc2ccccc2)nn1 | x | -3% | x | x | x | x
O=C(c1ccc(=O)oc1)N1CCOCC1 | 0% | -4% | 16% | -1% | 32µM* | -4%
Cc1cccc(N(CC(O)Cn2c3ccccc3c3ccccc32)S(=O)(=O)c2ccc(F)cc2)c1 (stereo unspecified) | x | 0% | x | x | 32µM* | x
COCCN1CCN(C(=O)c2cnn(-c3nccc(-c4ccco4)n3)c2C(C)C)CC1 | x | -3% | x | x | x | x
O=C(Cn1c(=O)sc2ccccc21)NCc1ccccn1 | -5% | 1% | 3% | 7% | -2% | -3%
CNCC(=O)c1c[nH]c2ccccc12 | x | -3% | x | x | 0% | x
Cc1ccc(NC(=O)CCc2c(C)nc3cc(-c4ccccc4)nn3c2C)cc1F | x | -9% | x | x | 28µM* | x
CCCCn1c(N)c(N(CC(C)C)C(=O)COC(=O)c2ccccc2NCCO)c(=O)[nH]c1=O | 4% | -1% | x | 2% | 16µM* | 0%
Clc1cccc(-c2cc3nc4c(c(N5CCN(c6cnccn6)CC5)n3n2)CCCC4)c1 | -2% | -2% | 7% | -6% | 10µM* | 2%[46.1 µM]
CCOc1ccc(S(=O)(=O)NCC2CCCO2)c2cccnc12 (stereo unspecified) | 0% | -3% | -7% | 7% | 40µM* | 4%
COCCCNC(=O)CSc1nc2ccccc2c(=O)n1Cc1ccc2c(c1)OCO2 | 1% | -4% | 1% | -1% | 28µM* | x
Cc1cc(C(=O)Nc2ccccc2-c2nc(CNC(=O)c3ccc(F)cc3F)c(C)o2)c(C)o1 | x | 1% | x | x | x | x
COc1cc2c3nnc(-c4ccccc4)c-3cn(Cc3ccc(F)cc3)c2cc1OC | -6% | -7% | u | 2% | x | 1%
CCC1(C)Cc2[nH]c(=O)c(C#N)cc2CO1 (stereo unspecified) | -6% | -4% | 2% | 1% | x | 1%
COc1ccc2oc(C(=O)Nc3nc(-c4ccccn4)cs3)c(C)c2c1 | -3% | -1% | x | -2% | -29% | 2%
Cc1cccnc1-c1cccc2c1OC(CNC(=O)C(=O)c1ccccc1)C2 (stereo unspecified) | x | -4% | x | x | x | x
C[C@]12CC[C@@H]3c4ccc(OC(=O)c5ccccc5)cc4CC[C@H]3[C@@H]1CC[C@@H]2O | 7% | u | u | 18µM* | -1% | -2%
COC(=O)c1ccc(-c2ccco2)n1Cc1ccccc1Cl | 1% | 1% | -6% | x | 28µM* | 0%
COc1ccc2ccccc2c1C1NC(=O)c2ccccc2N1 (stereo unspecified) | x | -5% | x | x | 14µM* | -2%
